Compounds with a hit are over-represented: about 9.2% of the library has one in this group of screens.
Rab9 prom act: Rab9 promoter activation | Huh7 Rab9 promoter-luciferase reporter, luminescence, 24 h | Potency, µM (doses to about 9.22 µM), inactives show at the highest dose activation, negative = inhibition, hits mostly activators | 2.8% of 320,000 active | AID 485297; note: % of control where 0% means no effect; nearly all actives have a fitted effect of over 60% in size
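Luciferase signal after 10 min detection reagent at ambient indicates Rab9 promoter upregulation; stably transfected Huh7 cells were treated 24 h with compound in DMSO at 37 °C, 5% CO2.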
ELG1 genotoxic: induces genotoxicity in HEK293T cells with luciferase-tagged ELG1. HEK293T ELG1-luciferase reporter, luminescence, 16 h. Potency, µM (series often up to 46 µM), for inactives: top-dose activity change, positive = activation, most hits filed as activators. 1.3% of 330,000 active; note: % of control where 0% means no effect; nearly all actives have a fitted effect of over 60% in size
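HEK293T cells expressing luciferase-tagged ELG1 were exposed to compound or DMSO vehicle for 16 hr at 37 °C and 5% CO2. Luciferase activity was then measured with ONE-Glo after 30 min at room temperature.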
ELG1 repair inh: ELG1-dependent DNA repair inhibition | 2.3% of 330,000 active | Potency, µM (doses to about 46.1 µM), for the others: at the highest dose activity change, negative = inhibition, most hits filed as inhibitors | HEK293T ELG1-luciferase reporter, luminescence, 16 h; DNA damage induced by 5-fluorouridine; note: % is set by controls: 0 for no effect and ±100 for the full control effect; nearly all actives have a fitted effect of over 55% in size
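Cells (2,000 per well) received 5-fluorouridine plus test compound or DMSO and were incubated 16 hr at 37 °C, 5% CO2. Luciferase activity was read by luminescence 30 min after ONE-Glo addition; signal suppression marked inhibition of damage-induced ELG1 function.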
SMN2 splice enh: SMN2 splice variant enhancement | 2.8% of 210,000 active | Potency, µM (top dose mostly 46.1 µM), inactives show at the highest dose activity change, positive = activation, most hits filed as activators | HEK293 SMN2-luciferase splicing reporter, luminescence, 30-36 h; note: % of control where 0% means no effect; nearly all actives have a fitted effect of over 55% in size
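HEK293 cells carry an SMN2 […]–luciferase reporter in which exon 7 inclusion puts luciferase in frame. Cells were plated 10-12 h before compound addition, then incubated 30-36 h at 37C. ONE-Glo luminescence was read; sodium butyrate at 4.5 mM final served as control.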
FLuc counter: counter-screen for miR-21 project: firefly luciferase inhibitors or activators | P08659 | purified FLuc, Km substrates, luminescence inhibition | Potency, µM (series often up to 57.5 µM), for inactives: top-dose activity change, negative = inhibition, most hits filed as inhibitors | 6.9% of 360,000 active | AID 588342;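 note: plate controls were vehicle for no effect and reference inhibitor for full effect; nearly all actives have a fitted effect of over 55% in size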
Target sequence (P08659 whole entry, looked up): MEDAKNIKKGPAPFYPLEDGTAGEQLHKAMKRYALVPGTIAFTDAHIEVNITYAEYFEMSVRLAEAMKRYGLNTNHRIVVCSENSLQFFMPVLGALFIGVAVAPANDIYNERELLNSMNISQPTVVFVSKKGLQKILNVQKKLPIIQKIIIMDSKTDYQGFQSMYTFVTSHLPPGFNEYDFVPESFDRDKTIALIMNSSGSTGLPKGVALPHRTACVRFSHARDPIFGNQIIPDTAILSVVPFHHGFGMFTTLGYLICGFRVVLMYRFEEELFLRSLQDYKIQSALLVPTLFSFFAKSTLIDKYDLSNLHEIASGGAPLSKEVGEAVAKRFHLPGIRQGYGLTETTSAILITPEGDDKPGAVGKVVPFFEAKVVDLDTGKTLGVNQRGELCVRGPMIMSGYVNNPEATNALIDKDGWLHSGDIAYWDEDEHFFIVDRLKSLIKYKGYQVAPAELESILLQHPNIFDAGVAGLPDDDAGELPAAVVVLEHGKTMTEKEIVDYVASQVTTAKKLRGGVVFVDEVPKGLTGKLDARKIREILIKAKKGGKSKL
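Biochemical qHTS of compounds, final roughly 60 µM downward over six points, against 10 nM purified firefly luciferase using Km concentrations of substrates (10 uM D-luciferin, 10 uM ATP) in Tris acetate pH 7.5 buffer; luminescence output.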
NPC1 prom act: NPC1 promoter activation; 2.4% of 320,000 active; Potency, µM (highest dose often 9.22 µM), for the others: at the highest dose activation, most hits filed as activators; Huh7 NPC1 promoter luciferase reporter, 24 h; AID 485313; note: % of control where 0% means no effect; nearly all actives have a fitted effect of over 60% in size
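Luciferase expression driven by the NPC1 promoter was measured in stably transfected Huh7 cells after a 24 h compound incubation, using a luciferase reagent and a luminescence read.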
* = called active by the depositor; ? = inconclusive; . = no result given; [ ] = dose if it differs, or a comment. Calls come from the whole dose curve; as a rule, active = well fitted curve in the direction sought with a large enough effect; inconclusive = small, poorly fitted or top-dose-only effect, or another doubt; inactive = no such curve, though single readings can be large; an effect the other way counts as inactive or inconclusive. Potency is the fitted concentration of half-maximal effect.

SMILES	Rab9 prom act	ELG1 genotoxic	ELG1 repair inh	SMN2 splice enh	FLuc counter	NPC1 prom act
COc1ccc(C2CC(c3ccc(Cl)cc3)=NN2c2ccc(S(N)(=O)=O)cc2)cc1 (stereo unspecified)	.	-8%	0%	.	.	.
O=C(O)C[C@H](Cc1ccc2c(c1)OCO2)C(=O)O	.	.	.	-24%[9.22 µM]	.	.
C/C(=N\NC(=O)c1ccc(Cl)cc1)c1cccnc1	?	?	?	.	17µM*	?
COc1ccc(-c2cc(N3C(=O)Nc4ccccc4N3O)n[nH]2)c(OC)c1	-2%	-10%	-20%	-8%	15µM*	-2%
C/C(=N\NC(=O)c1c(Cl)c(C)nn1C)c1cccc(NC(=O)COc2ccc(Cl)cc2)c1	26%	3%	16µM*	13%	8.5µM*	?
COc1ccc2[nH]c3c(c2c1)CC(C)NC3=O (stereo unspecified)	5%	-11%	?	.	-5%	24%
O=C(O)c1cccc(NC(=O)c2ccc3c(c2)C(=O)N(CC2CCCO2)C3=O)c1 (stereo unspecified)	1%	1%	-2%	4%	0.48µM*	5%
CCn1nc(C)c(/C=N/NC(=O)c2ccc3c(c2)c(C)c(C)n3Cc2ccccc2)c1C	1%	-3%	0%	-13%	-1%	0%
Cc1cc(NC(=O)Nc2cccc(Cl)c2)n(-c2ccccc2)n1	-1%	-2%	0%	.	-1%	0%
CN1CCN(C(=O)c2ccc(COc3ccc(Cl)cc3Cl)cc2)CC1	1%	20%	-8%	-4%	12µM*	-2%
N/C(=N\OC(=O)c1ccc(Cl)c(Cl)c1)c1ccccn1	4.5µM*	?	?	14µM*	0.76µM*	3.2µM*
CCOC(=O)c1ccccc1-c1cn2cc(Cl)ccc2n1	8%	10%	?	6%	15µM*	-2%
COC(=O)C(Cc1ccc(O)cc1)NC(=O)c1ccc2c(c1)OCCO2 (stereo unspecified)	6%	?	?	.	1.3µM*	8%
O=C(CN1C(=O)S/C(=C\C=C\c2ccccc2)C1=O)NC1CCS(=O)(=O)C1 (stereo unspecified)	2.8µM*	7%[9.26 µM]	?	.	5.4µM*	2.5µM*
S=C(NC1CCCCC1)c1ccc2c(c1)OCO2	25%	12%	?	19%	8.5µM*	24%
O=C(Nc1ccc(F)c(Cl)c1)c1cc(-c2ccco2)on1	2%	5%	0%	.	?	-3%
Cc1ccccc1NC(=O)COC(=O)/C=C/c1cn(-c2ccccc2)nc1-c1cccnc1	-7%	0%	?	11%	-4%	-6%
Cc1cccc(NC(=O)c2sc(-n3nc(C)c(Cc4ccc5c(c4)OCO5)c3C)nc2C)c1C	.	.	.	.	-2%	.
O=C(CNC(=O)c1ccc(Br)o1)Nc1ccc(N2CCCCCC2)cc1	-1%	3%	12%	.	?	-4%
O=C(O)c1ccccc1NC(=S)NC(=O)c1sc2ccccc2c1Cl	25%	4%	?	26%	24µM*	15%
CCc1ccc(CNC(=O)C2CCCN(c3nnc(C)c4c(C)n(-c5ccc(OC)cc5)nc34)C2)cc1 (stereo unspecified)	.	.	.	.	-2%	.
Cc1cc(C(=O)OCC(=O)Nc2cc(Cl)ccc2C)c(C)o1	3%	4%	25%	.	-1%	1%
CCOc1cc(/C=N/N2C(=O)NC3(CCCCC3)C2=O)cc(Br)c1O	9%	-1%	?	10%	-4%	-4%
O=C(Cn1cc(S(=O)(=O)Cc2ccccc2Cl)c2ccccc21)Nc1cccc(C(F)(F)F)c1	.	.	.	.	-5%	.
CCc1ccc(NC(=O)C(C)n2nnc3sc(-c4ccccc4)cc3c2=O)cc1 (stereo unspecified)	.	.	.	10%	-16%	.
SMILES	Rab9 prom act	ELG1 genotoxic	ELG1 repair inh	SMN2 splice enh	FLuc counter	NPC1 prom act
COc1cc(-c2csc(C)n2)ccc1O	0%	0%	14%	24%	-3%[2.3 µM]	2%
CCN(c1ccccc1)S(=O)(=O)c1nnc(NC(=O)C(C)C)s1	-7%	11%	9%	.	0%	1%
CCNC(=S)N/N=C/c1sc(N2CCCCC2)nc1-c1cccs1	?	?	?	.	1.9µM*	26%
COc1ccc(/C=N/NC(=O)c2ccc(COc3ccccc3Cl)o2)cc1	17%	13%	?	14%	2.7µM*	18%
COc1cc(C2=NOC(C(=O)N3CCN(c4ccc(F)cc4)CC3)C2)cc(OC)c1OC (stereo unspecified)	-8%	-3%	?	-25%	5%	-1%
Cc1ccc2oc(C(=O)N(C)Cc3ccon3)c(C)c2c1	3.5µM*	9.2µM*	?	.	11µM*	3.2µM*
COC(=O)c1c(NC(C)=O)sc(C(=O)Nc2ccccc2F)c1C	?	?	?	7.1µM*	0%	?
Cc1ccc(Nc2cc(C)nc3ncnn23)c(C)c1	1%	4%	-4%	.	3%	-5%
O=C(N/N=C/c1ccccc1)c1sccc1OCc1ccc(F)cc1	0%	2%	-16%	-17%	19µM*	-2%
c1ccc2c(Oc3ccc4c(c3)OCO4)nncc2c1	0.63µM*	?	?	10µM*	6µM*	1.3µM*
C=CCC(O)c1ccccc1 (stereo unspecified)	.	.	.	-1%	.	.
Cc1ccc(Nc2nc(-c3sc(NC(=O)c4ccc([N+](=O)[O-])cc4)nc3C)cs2)cc1	0%	3%	?	-9%	?	-2%
COc1ccc(-c2cc(C(=O)N3CCN(c4ccccc4O)CC3)c3ccccc3n2)cc1	2µM*	0%	20%	.	0.67µM*	3.2µM*
S[C@@H]1CCCN(Cc2ccccc2)C1	.	.	.	0%[9.22 µM]	.	.
CN(C)c1ccc(CNC(=O)CN2C(=O)c3cccnc3Oc3ccc(Cl)cc32)cc1	.	.	.	.	1%	.
Cc1ccc2c(c1)COc1c3ccc(C(=O)NC(C)C)cc3nn1-2	?	?	?	.	3µM*	1.6µM*
CCOC(=O)c1c(C)[nH]c(C)c1S(=O)(=O)N(C)CC(=O)Nc1ccc(CC)cc1	.	.	.	.	4%	.
CCCn1c(SCC(=O)NCc2ccccc2)n[nH]c1=O	12%	-2%	-3%	-2%	2%	-1%
CCN(CC)S(=O)(=O)c1ccc(/C=C/C(=O)Nc2ccc(N3CCOCC3)cc2)cc1	-20%	-13%	5.2µM*	.	-1%	-1%
Cc1nc2ccccn2c1C(=O)/C=C/c1ccc(F)cc1	?	6%	?	-39%	3µM*	2.8µM*
